According to PubChem BioAssay (NCI):
The panel holds about 83,000 compounds, 20% with a hit somewhere; the sample as a whole holds those more often.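 Treatment: one concentration, 48 hours, 96-well format. Scoring: percent growth, with anything below 10 considered active.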 Activity calls are given as the source filed them.

Key:
Assay in all cases: NCI-60 one-dose screen, 48 h (100 = growth as untreated, 0 = no growth, -100 = all killed)
Conditions in all cases: 10 µM unless noted
HT29 colon = system: HT29 colon
SNB-75 CNS = system: SNB-75 CNS
SNB-19 CNS = system: SNB-19 CNS
PC-3 prostate = system: PC-3 prostate
SK-MEL-5 melanoma = system: SK-MEL-5 melanoma
UACC-62 melanoma = system: UACC-62 melanoma
LOX IMVI melanoma = system: LOX IMVI melanoma
SK-MEL-28 melanoma = system: SK-MEL-28 melanoma
SK-MEL-2 melanoma = system: SK-MEL-2 melanoma
U251 CNS = system: U251 CNS

Measured: growth

O=C(C(Br)Br)C(Br)C(Br)c1ccccc1 (stereo not given)
active: HT29 colon -5.3%
inactive: SNB-75 CNS 115% | SNB-19 CNS 112% | PC-3 prostate 101% | SK-MEL-5 melanoma 99.3% | UACC-62 melanoma 95.2% | LOX IMVI melanoma 53.3% | SK-MEL-28 melanoma 106% | SK-MEL-2 melanoma 117%

CC(CCC(=O)O)(NC(=O)c1ccc([N+](=O)[O-])cc1)C(=O)O (stereo not given)
inactive: HT29 colon 109% | SNB-75 CNS 91.6% | U251 CNS 104% | PC-3 prostate 98.4% | SK-MEL-5 melanoma 101% | UACC-62 melanoma 109% | LOX IMVI melanoma 97.1% | SK-MEL-28 melanoma 107% | SK-MEL-2 melanoma 108%

C[C@]12CC[C@@H]3c4ccc(O)c([N+](=O)[O-])c4CC[C@H]3[C@@H]1CC[C@@H]2NS(=O)(=O)c1cccc(Br)c1
inactive: HT29 colon 68.1% | SNB-75 CNS 47.2% | SNB-19 CNS 50.6% | PC-3 prostate 15.9% | SK-MEL-5 melanoma 25.6% | UACC-62 melanoma 35.4% | SK-MEL-28 melanoma 49.6%

CN1CCN(Cc2ccc(NC(=O)c3[nH]ncc3Nc3ccnc4ccnn34)cc2)CC1
inactive: HT29 colon 67% | SNB-75 CNS 63.2% | U251 CNS 62% | PC-3 prostate 55.9% | SK-MEL-5 melanoma 71.6% | UACC-62 melanoma 67.7% | LOX IMVI melanoma 24.1% | SK-MEL-28 melanoma 65.6% | SK-MEL-2 melanoma 60.6%

O=C(O)c1ccc(NC(=O)c2cccc(Nc3ccnc(C(F)(F)F)c3)c2)cc1
inactive: HT29 colon 106% | SNB-75 CNS 105% | SNB-19 CNS 106% | PC-3 prostate 105% | SK-MEL-5 melanoma 101% | UACC-62 melanoma 108% | SK-MEL-28 melanoma 110%

CCCCOc1ccc(C(C)(C)c2ccc(OCCCC)cc2)cc1
inactive: HT29 colon 102% | SNB-75 CNS 97.6% | SNB-19 CNS 108% | PC-3 prostate 99.9% | SK-MEL-5 melanoma 111% | UACC-62 melanoma 106% | LOX IMVI melanoma 101% | SK-MEL-28 melanoma 107% | SK-MEL-2 melanoma 96.9%

COc1ccc(Cn2c(NCCCN(C)C)nc(=O)n(Cc3ccc(F)cc3)c2=O)cc1
inactive: HT29 colon 95.9% | SNB-75 CNS 81.4% | SNB-19 CNS 104% | PC-3 prostate 80.3% | SK-MEL-5 melanoma 97.8% | UACC-62 melanoma 97% | SK-MEL-28 melanoma 100%

OC(c1cc(C(F)(F)F)nc2c(C(F)(F)F)cccc12)C1CCCCN1 (stereo not given)
active: HT29 colon -66.5%
inactive: SNB-75 CNS 33% | SNB-19 CNS 53.7% | PC-3 prostate 36.7% | SK-MEL-5 melanoma 61.3% | UACC-62 melanoma 76.6% | LOX IMVI melanoma 11.9% | SK-MEL-28 melanoma 72.1% | SK-MEL-2 melanoma 56.4%

Cc1cc2c(cc1C)Nc1sc(NC(=O)CN3CCN(C)CC3)nc1C(=O)N2
inactive: HT29 colon 99.8% | SNB-75 CNS 104% | SNB-19 CNS 96.6% | UACC-62 melanoma 105% | SK-MEL-28 melanoma 108%

COc1ccc(CCN2CCCN3C2=Nc2ccccc2S3(=O)=O)cc1
inactive: HT29 colon 13.7% | SNB-75 CNS 16.2% | U251 CNS 30% | PC-3 prostate 38.5% | SK-MEL-5 melanoma 35.9% | UACC-62 melanoma 23.5% | LOX IMVI melanoma 27.7% | SK-MEL-28 melanoma 62.5% | SK-MEL-2 melanoma 51.9%

C[C@]12CC[C@@H]3c4ccc(O)c([N+](=O)[O-])c4CC[C@H]3[C@@H]1CC[C@@H]2NS(=O)(=O)c1ccc(C(F)(F)F)cc1
inactive: HT29 colon 48% | SNB-75 CNS 40.5% | SNB-19 CNS 48.7% | PC-3 prostate 24.2% | SK-MEL-5 melanoma 20.4% | UACC-62 melanoma 36.1% | SK-MEL-28 melanoma 43.5%

O=C(O)c1ccc(NC(=O)c2ccc(Nc3ccnc(C(F)(F)F)c3)cc2)cc1
inactive: HT29 colon 109% | SNB-75 CNS 98.7% | SNB-19 CNS 99.7% | PC-3 prostate 99.4% | SK-MEL-5 melanoma 101% | UACC-62 melanoma 107% | SK-MEL-28 melanoma 106%

COc1ccc(-c2csc(NC(=O)c3cc(OC)c(OC)c(OC)c3)n2)cc1
inactive: HT29 colon 110% | SNB-75 CNS 102% | SNB-19 CNS 94% | PC-3 prostate 90.9% | SK-MEL-5 melanoma 98.5% | UACC-62 melanoma 89% | SK-MEL-28 melanoma 101%

O=c1[nH]c(Cl)nc2c1cnn2-c1ccccc1
inactive: HT29 colon 64.4% | SNB-75 CNS 82.9% | U251 CNS 100% | PC-3 prostate 76.6% | SK-MEL-5 melanoma 96.5% | UACC-62 melanoma 67.6% | LOX IMVI melanoma 71.7% | SK-MEL-28 melanoma 70.7% | SK-MEL-2 melanoma 103%

CCCCC(C#N)C(N)=O (stereo not given)
inactive: HT29 colon 101% | SNB-75 CNS 95.6% | SNB-19 CNS 107% | PC-3 prostate 88.2% | SK-MEL-5 melanoma 107% | UACC-62 melanoma 102% | LOX IMVI melanoma 98.4% | SK-MEL-28 melanoma 107% | SK-MEL-2 melanoma 101%

O=C(/C=C/c1ccc(O)c(O)c1)N1CCN(c2ccc(Cl)cc2)CC1
inactive: HT29 colon 80.1% | SNB-75 CNS 72.1% | SNB-19 CNS 73.9% | PC-3 prostate 61.7% | SK-MEL-5 melanoma 54.5% | UACC-62 melanoma 81.3% | SK-MEL-28 melanoma 81%

CCN1C[C@@H](C)n2c(c(O)c3c(=O)n(Cc4ccc(F)c(Cl)c4)nc(C(=O)NC)c32)C1=O
inactive: HT29 colon 106% | SNB-75 CNS 20.2% | SNB-19 CNS 12% | PC-3 prostate 69.4% | SK-MEL-5 melanoma 15.1% | SK-MEL-28 melanoma 28.9%
active: UACC-62 melanoma -4.84%

CN(C)c1cccc2c(S(=O)(=O)N[C@H]3CC[C@H]4[C@@H]5CCc6cc(O)ccc6[C@H]5CC[C@]34C)cccc12
active: HT29 colon 2.71%
inactive: SNB-75 CNS 40.4% | SNB-19 CNS 62.5% | PC-3 prostate 16.1% | SK-MEL-5 melanoma 41.5% | UACC-62 melanoma 49.9% | SK-MEL-28 melanoma 54.7%

O=C(Cc1ccccn1)C(F)(F)C(F)(F)C(F)(F)F
inactive: HT29 colon 111% | SNB-75 CNS 93.6% | SNB-19 CNS 99.8% | SK-MEL-5 melanoma 110% | UACC-62 melanoma 102% | LOX IMVI melanoma 95.5% | SK-MEL-28 melanoma 105% | SK-MEL-2 melanoma 109%

ClC1=C(Cl)C(Cl)=C(Cl)C1=Cc1ccc(Cl)cc1
inactive: SNB-75 CNS 97.5% | SNB-19 CNS 76.4% | SK-MEL-5 melanoma 100% | UACC-62 melanoma 58.6% | SK-MEL-28 melanoma 116% | SK-MEL-2 melanoma 99.7%
active: HT29 colon -30.1% | PC-3 prostate -36.1% | LOX IMVI melanoma -85.5%

N#Cc1c(N)[nH]c(S)c1C#N
inactive: HT29 colon 99.9% | SNB-75 CNS 97.2% | U251 CNS 101% | PC-3 prostate 87.9% | SK-MEL-5 melanoma 96.9% | UACC-62 melanoma 94.9% | LOX IMVI melanoma 102% | SK-MEL-28 melanoma 113% | SK-MEL-2 melanoma 92%

CCOC(=O)c1c(C)c(C(=O)OCC)n(C)c1C
inactive: HT29 colon 88.5% | SNB-75 CNS 83.6% | U251 CNS 99.5% | SK-MEL-5 melanoma 126% | UACC-62 melanoma 83.8% | SK-MEL-28 melanoma 116%

CCN(CC)c1ccc(CN(CC(=O)c2ccc(Cl)c(Cl)c2)Cc2ccccc2)cc1
inactive: HT29 colon 105% | SNB-75 CNS 93% | U251 CNS 103% | PC-3 prostate 83% | SK-MEL-5 melanoma 97.9% | UACC-62 melanoma 90.9% | LOX IMVI melanoma 94.3% | SK-MEL-28 melanoma 110% | SK-MEL-2 melanoma 96.9%

CCCCCCCCCCCCNc1ncnc2[nH]ncc12
inactive: HT29 colon 97.9% | SNB-75 CNS 105% | U251 CNS 87.7% | PC-3 prostate 69.7% | SK-MEL-5 melanoma 36.1% | UACC-62 melanoma 57.1% | LOX IMVI melanoma 44.6% | SK-MEL-28 melanoma 100% | SK-MEL-2 melanoma 85.9%

O=C(/C=C/c1ccccc1Cl)c1ccc(O)cc1
inactive: HT29 colon 14.5% | SNB-75 CNS 46.7% | U251 CNS 31.4% | SK-MEL-5 melanoma 58.1% | UACC-62 melanoma 73.4% | LOX IMVI melanoma 36.2% | SK-MEL-28 melanoma 96.1%

CCC(C)(C)C(=O)O[C@H]1C[C@@H](C)C=C2C=C[C@H](C)[C@H](CC[C@@H]3C[C@@H](O)CC(=O)O3)[C@H]21
inactive: HT29 colon 76.9% | SNB-75 CNS 13.7% | PC-3 prostate 33.9% | SK-MEL-28 melanoma 62.3% | SK-MEL-2 melanoma 26.3%
active: U251 CNS 4.81% | LOX IMVI melanoma -16.2%

C=C1CC[C@@H]2[C@](C)(COC(C)=O)[C@H](OC(C)=O)CC[C@@]2(C)[C@@H]1CC(Nc1ccc(S(=O)(=O)Nc2cc(C)on2)cc1)C1=CCOC1=O (stereo not given in full)
active: HT29 colon -11% | LOX IMVI melanoma -72.7%
inactive: SNB-75 CNS 59.4% | U251 CNS 30% | PC-3 prostate 70.8% | SK-MEL-5 melanoma 44.1% | UACC-62 melanoma 19.8% | SK-MEL-28 melanoma 38.1% | SK-MEL-2 melanoma 63%

COc1ncc(-c2ccc3nccc(C#CCN4CCN(S(C)(=O)=O)CC4)c3c2)cc1NS(=O)(=O)c1ccc(F)cc1F
active: SNB-75 CNS -11.4% | U251 CNS 6.79% | PC-3 prostate 0.156% | SK-MEL-5 melanoma -92.3% | UACC-62 melanoma -54.9% | LOX IMVI melanoma -11.4% | SK-MEL-28 melanoma 3.79% | SK-MEL-2 melanoma 0.951%
inactive: HT29 colon 10.3%

Clc1ccc2c(Nc3ccc4oc(NCCN5CCCC5)nc4c3)ccnc2c1
inactive: HT29 colon 38.1% | SNB-75 CNS 79.8% | U251 CNS 70.1% | PC-3 prostate 79.9% | SK-MEL-5 melanoma 99.1% | UACC-62 melanoma 94.2% | LOX IMVI melanoma 29.5% | SK-MEL-28 melanoma 89.6% | SK-MEL-2 melanoma 105%

CCN1CCN(c2cc(-c3cn[nH]c3-c3cc(C)cc(OC)c3)nc(-c3cccnc3)n2)CC1
inactive: HT29 colon 33.4% | SNB-75 CNS 75.9% | U251 CNS 48.3% | PC-3 prostate 100% | SK-MEL-5 melanoma 81.9% | UACC-62 melanoma 102% | SK-MEL-28 melanoma 87.4% | SK-MEL-2 melanoma 93.6%

CN(CC(=O)N(Cc1ccc(C2CCCCC2)cc1)c1ccc(C(=O)O)cc1)S(=O)(=O)c1c(F)c(F)c(F)c(F)c1F
inactive: SNB-75 CNS 68.6% | PC-3 prostate 10.4% | SK-MEL-5 melanoma 86.6%
active: HT29 colon -22.3% | U251 CNS -25.4% | UACC-62 melanoma -7.33% | LOX IMVI melanoma -64.1% | SK-MEL-28 melanoma -51.8% | SK-MEL-2 melanoma -31.7%

CC[N+](C)(CC)CCCC(C)Nc1ccnc2cc(Cl)ccc12 (stereo not given)
inactive: HT29 colon 111% | SNB-75 CNS 99.8% | U251 CNS 98.8% | PC-3 prostate 98% | SK-MEL-5 melanoma 101% | UACC-62 melanoma 105% | LOX IMVI melanoma 99.7% | SK-MEL-28 melanoma 117% | SK-MEL-2 melanoma 108%

CCN(CC)CCCNCCCNc1cc(OC)cc2cccnc12
inactive: HT29 colon 40% | SNB-75 CNS 82.8% | U251 CNS 77.9% | PC-3 prostate 82.4% | SK-MEL-5 melanoma 92.1% | LOX IMVI melanoma 80.3% | SK-MEL-28 melanoma 99.4% | SK-MEL-2 melanoma 101%
